KDM4E inh: JMJD2E (human) inhibition. B2RXH2. JMJD2E catalytic domain, FDH-coupled NADH fluorescence (FDH is formaldehyde dehydrogenase). Potency, µM (titrated, usually from 57.1 µM), for the others: top-dose activity change, negative = inhibition, most hits filed as inhibitors. 230,000 compounds, 1.6% hits. AID 2147;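 note: 0% = wells with enzyme and -100% = buffer wells without enzyme; nearly all actives have a fitted effect of over 50% in size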
Target sequence (B2RXH2 1-337 limits assumed): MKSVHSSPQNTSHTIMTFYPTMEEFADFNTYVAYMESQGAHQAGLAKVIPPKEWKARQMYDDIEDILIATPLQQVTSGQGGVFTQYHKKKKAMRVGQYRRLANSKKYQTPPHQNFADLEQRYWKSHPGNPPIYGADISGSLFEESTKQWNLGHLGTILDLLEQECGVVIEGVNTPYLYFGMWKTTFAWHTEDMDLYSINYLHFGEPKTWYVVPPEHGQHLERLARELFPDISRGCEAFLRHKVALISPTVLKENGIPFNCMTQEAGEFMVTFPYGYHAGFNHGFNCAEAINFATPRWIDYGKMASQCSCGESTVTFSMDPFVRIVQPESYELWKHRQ
HTT ATP protect: protects HTT-Q103 PC12 cells, measured by ATP; PC12 HTT-Q103 induced, cytoprotection, ATP luminescence, 40 h; Potency, µM (titrated, usually from 56.4 µM), without a hit: cytoprotection (ATP increase), most hits filed as activators; 230,000 compounds, 0.14% hits; AID 1471; active = well fitted curve in the direction sought with a large enough effect; inconclusive = small, poorly fitted or top-dose-only effect, or another doubt; inactive = no such curve, though single readings can be large; an effect the other way counts as inactive or inconclusive; note: % of control where 0% means no effect; nearly all actives have a fitted effect of over 45% in size
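Huntington model: PC12 line, ecdysone-inducible HTTQ103 exon1–GFP, tebufenozide 100 nM. Test articles in a dose series. Endpoint luminescence from cellular ATP.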
ALDH1A1 block: blocks purified human ALDH1A1 activity. Purified ALDH1A1, NADH fluorescence, propionaldehyde substrate. 220,000 compounds, 7.3% hits. Potency, µM (highest dose often 75.3 µM), inactives show at the top dose activity, negative = inhibition, usual class: inhibitors. AID 1030;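 note: plate controls were no enzyme wells and a reference inhibitor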
HPGD inh: inhibitors of human 15-hydroxyprostaglandin dehydrogenase (HPGD); P15428; purified HPGD, NADH fluorescence kinetic, PGE2 substrate; Potency, µM, for inactives: at the highest dose activity change, negative = inhibition, usual class: inhibitors; 150,000 compounds, 4.3% hits; note: % is set by controls: 0 for no effect and ±100 for the full control effect
Target sequence (P15428 whole entry, looked up): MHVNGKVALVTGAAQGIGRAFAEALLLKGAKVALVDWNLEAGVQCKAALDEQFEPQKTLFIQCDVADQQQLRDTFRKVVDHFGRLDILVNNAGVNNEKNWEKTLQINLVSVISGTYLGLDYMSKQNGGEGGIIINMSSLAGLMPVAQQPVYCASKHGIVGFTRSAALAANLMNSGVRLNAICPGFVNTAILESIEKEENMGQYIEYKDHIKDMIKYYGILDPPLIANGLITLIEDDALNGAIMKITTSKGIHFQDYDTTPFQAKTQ
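NADH formation kinetics: reaction with 30 uM PGE2 and 1 mM NAD+ (final), 20 nM enzyme, Tris-HCl pH 8 with Tween 20, after 15 min compound preincubation at room temperature. Fluorescence change, last versus first of five reads.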
HTT aggregate: reduces HttQ103-GFP aggregates in PC12 cells; PC12 HttQ103-GFP aggregates, Acumen cytometry, 40 h; 220,000 compounds, 1.1% hits; Potency, µM (highest dose often 46.1 µM), inactives show top-dose activity change, negative = inhibition, hits mostly inhibitors; AID 1688; active = well fitted curve in the direction sought with a large enough effect; inconclusive = small, poorly fitted or top-dose-only effect, or another doubt; inactive = no such curve, though single readings can be large; an effect the other way counts as inactive or inconclusive; note: % is set by controls: 0 for no effect and ±100 for the full control effect; nearly all actives have a fitted effect of over 60% in size
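Using laser scanning cytometry, GFP-positive aggregates were counted after lysis of PC12 cells induced with 100 nM tebufenozide to express HTT exon 1 Q103–GFP. Compounds were tested in titration.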
LMNA splice mod: LMNA splicing modulation; HeLa LMNA splicing GFP/RFP minigene ratio, 48 h; Potency, µM (series often up to 46.1 µM), for inactives: at the highest dose ratio change, negative = inhibition, most hits filed as inhibitors; 200,000 compounds, 0.01% hits; active = well fitted inhibition curve with a large enough effect in the signal ratio, with a control signal flat, not every such curve was filed as active; inconclusive = small, poorly fitted or top-dose-only effect, or effect the other way, or a change in a side signal; the % refers to the signal ratio; note: % is set by controls: 0 for no effect and ±100 for the full control effect
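Read-out is the ratio of GFP to DsRed2 object intensity, acquired by 488 nm laser-scanning cytometry on HeLa lamin A-EGFP minigene reporter cells. Compound incubation 48 hrs at 37 °C in Opti-MEM with 2% FBS; DMSO 0.5% final.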
Active calls of the source: *; ? = inconclusive; . = no result given; [ ] = dose if it differs, or a comment. Shown are actives, neighbours in structure and some others; about 9.2% of the full set was active somewhere. Unless noted, calls come from the whole dose curve; as a rule, active = well fitted inhibition curve with a large enough effect (not every such curve was filed as active); inconclusive = small, poorly fitted or top-dose-only effect, or another doubt; inactive = no such curve, though single readings can be large or run the other way. Potency is the fitted concentration of half-maximal effect.

SMILES	KDM4E inh	HTT ATP protect	ALDH1A1 block	HPGD inh	HTT aggregate	LMNA splice mod
COc1ccccc1-c1nnc2sc(COc3ccccc3)nn12	-1%	-8%	12%	-19%	?	-19%
CN(C)S(=O)(=O)c1cccc(-c2nn(-c3ccccc3)cc2/C=C2\SC(=S)NC2=O)c1	-12%	7%[10 µM]	0%	16µM*	?	?
CC1=NN(CCC#N)C(=O)/C1=C/c1ccc(N(C)C)cc1	-16%	-18%	7.9µM*	.	-13%	-2%[46 µM]
O=C(c1cccc(F)c1)N1CCC2(CC1)CN(c1ccccn1)C2	.	-13%	?	?	.	.
O=C1CN(C(=O)COC(=O)/C=C/c2ccc(OC(F)F)cc2)c2ccccc2N1	13%	8%[10 µM]	6%	-19%	-2%	-5%
CC(C)COC(=O)NC1c2ccccc2Oc2ccccc21	0%	-17%[10 µM]	.	.	-18%[9.22 µM]	.
Cc1cc(C)c(C#N)c(SCc2nnc(-c3ccccc3[N+](=O)[O-])o2)n1	-28%	.	?	.	.	.
O=C(c1ccccc1)N1CCN(c2ncnc3sc4c(c23)CCC4)CC1	0%	0%[10 µM]	1.3µM*	-14%	35µM*	?
Cc1ccc(N(CC(=O)NCCSCc2ccco2)S(=O)(=O)c2ccc(F)cc2)cc1	-24%	7%[10 µM]	20µM*	.	-9%[9.22 µM]	?
CCn1c2ccccc2c2cc(NC(=O)COC(=O)c3cc(Cl)c(N)cc3OC)ccc21	?	-9%[10 µM]	.	.	-9%[9.22 µM]	.
CC1(c2ccccc2)CC(C)(C)N2C(=O)C(=O)c3cccc1c32 (stereo unspecified)	-5%	3%[10 µM]	0.5µM*	.	1%[9.22 µM]	-20%[46 µM]
COC(=O)c1c(NC(=S)Nc2ccc(F)cc2[N+](=O)[O-])sc2c1CCCCC2	-9%	20%[10 µM]	4µM*	.	15%	6%
CCN(CC)S(=O)(=O)c1ccc(Oc2ccccc2)cc1	7%	-9%	3%	-16%	16µM*	?
Cc1ccc(/C=C(/C#N)C(=O)NC(C)c2ccccc2)o1 (stereo unspecified)	?	-7%[10 µM]	14µM*	-20%	14%	2%
CC(C)c1ccc(C(=O)NCc2ccc(Cl)cc2)cc1	-2%	-24%[10 µM]	1%	-6%	-11%	-5%
CC(=O)N1C(=O)C2(C(C#N)=C(N)Oc3cc(C)oc(=O)c32)c2ccccc21 (stereo unspecified)	6%	4%[0.074 µM]	5%	2%	21%	-13%
O=C(COC(=O)c1cccs1)NCCC1=CCCCC1	9%	-9%[10 µM]	8%	18µM*	-2%	-6%
CC(C)(C)n1ncc2c(=O)n(CC(=O)Nc3ccc(Cl)cc3)cnc21	4%	-5%	-6%	-9%	-2%	?
COc1ccc(/C=C2\CCC/C(=C\C=N\N(C)C)C2=O)cc1	5%	?	4µM*	.	-9%	.
O=C(NCc1ccccc1F)C1CCN(Cc2cc3ccccc3n2Cc2cccc(Cl)c2)CC1	.	.	.	.	.	-8%[46 µM]
Cc1ccc(C2C3=C(CC(C)(C)CC3=O)Nc3[nH]c(=S)[nH]c(=O)c32)cc1 (stereo unspecified)	?	11%[10 µM]	0%	18µM*	18%	-9%
Cc1ccccc1N/N=C1\CCCNC1=O	?	-78%	10µM*	22µM*	15%	-3%
CCN(CC)c1ccc(/C=N/N=C(N)N)c(O)c1	?	-73%[10 µM]	?	.	0.71µM*	-18%[46 µM]
CC1=Nc2ccccc2N=C(NC(=O)CSC(=S)N2CCCCC2)C1c1ccccc1 (stereo unspecified)	-3%	16%[10 µM]	.	.	2%[9.22 µM]	.
COCCC(=O)N1CCCC(CCC(=O)NCc2ccc(F)c(F)c2)C1 (stereo unspecified)	-1%	43%[10 µM]	2%	.	13%[9.22 µM]	-3%[46 µM]
SMILES	KDM4E inh	HTT ATP protect	ALDH1A1 block	HPGD inh	HTT aggregate	LMNA splice mod
O=C(c1cccc(F)c1)N1CCC[C@@]2(CCN(c3ccccn3)C2)C1	.	26%	?	-10%	.	.
Cc1cccc(NC(=O)N(Cc2cc3cc(C)ccc3[nH]c2=O)CC2COCCO2)c1 (stereo unspecified)	0%	-20%[10 µM]	32µM*	.	-5%[9.22 µM]	.
Cc1nn(-c2cccc(C(=O)O)c2)c(C)c1Oc1ccccc1O	5%	-8%[10 µM]	13%	-16%	18%	4%
Oc1ccc(N=C/C=C/c2ccc(Br)cc2)cc1-c1nc2ccccc2s1	14µM*	?	?	-16%	6%	-26%
Cc1cc(C(=O)NC(CC(C)C)C(=O)O)cc(C)c1[N+](=O)[O-] (stereo unspecified)	?	32%[10 µM]	7.1µM*	-19%	-3%	-14%
N#C/C(=C\c1cn(-c2ccccc2)nc1-c1cc2ccccc2o1)c1nc2ccccc2[nH]1	3%	-9%[10 µM]	?	-18%	-16%	1%
S=c1[nH]nc(CCc2ccccc2)n1-c1ccccc1	-21%	-9%[10 µM]	?	16µM*	13%	-4%
O=C(CSc1nnc(C2CC2)n1Cc1ccccc1)c1ccc(S(=O)(=O)N2CCOCC2)cc1	-8%	19%[10 µM]	11µM*	-22%	-13%	1%
CN(C)S(=O)(=O)c1cccc(NC(=O)c2ccc(N3CCOCC3)c([N+](=O)[O-])c2)c1	-4%	-78%[10 µM]	18µM*	-17%	?	?
Cc1ccc(NC(=O)CCS(=O)(=O)c2cccc3nonc23)c(C)c1	.	.	.	.	.	-14%[46 µM]
O=C(NCc1ccccc1)C1CCC(CNc2c(N3CCCCC3)c(=O)c2=O)CC1 (stereo unspecified)	8%	.	4%	20µM*	0%	-6%
C/C(=N\NC(=O)COc1ccc(C)cc1[N+](=O)[O-])c1cccs1	19%	-26%	14µM*	.	13%	?
COc1ccccc1-c1cncnc1NCc1cnc(C)cn1	.	8%	?	.	.	8%
O=C(NCc1ccc(-n2cccc2)cc1)c1cccc(F)c1	-6%	-59%	16µM*	.	24%	6%[9.22 µM]
COc1ccccc1-c1nnc2sc(COc3ccc(Cl)cc3Cl)nn12	6%	-14%	12%	1.3µM*	?	?
CN1C(=O)CSc2ccc(NC(=O)NCCC3=CCCCC3)cc21	4%	-12%	7.9µM*	-9%	-2%[9.22 µM]	13%
COC(=O)c1c(NC(=O)COC(=O)c2ccc(Cl)cc2[N+](=O)[O-])sc2c1CCCCC2	-9%	?	1%	-13%	7%	-8%
CC(=O)c1sc2nc(-c3cccs3)cc(C(F)(F)F)c2c1N	?	-12%[0.074 µM]	?	-29%	11%	5%
CSc1ccccc1-n1nnnc1SCC(=O)Nc1cc(C)ccc1C	0%	12%	14µM*	-2%	27%	-20%
CC1CCc2c(sc(NC(=O)CSc3ncn[nH]3)c2C#N)C1 (stereo unspecified)	-2%	-2%[10 µM]	.	.	-17%[9.22 µM]	.
O=C(Cc1ccccc1Cl)NC1(O)C(=O)c2ccccc2C1=O	-3%	-11%[10 µM]	1.1µM*	.	-17%[9.22 µM]	17%[46 µM]
CCN(CC)S(=O)(=O)c1cc(NC(=O)COC(=O)c2sc3ccccc3c2Cl)ccc1C	-14%	5%[10 µM]	8%	-14%	-7%	-3%
O=C(CN(c1ccccc1)S(=O)(=O)c1ccc(F)cc1)NC1CCS(=O)(=O)C1 (stereo unspecified)	-4%	.	14%	.	14%	.
O=C(NCc1ccc2c(c1)OCO2)C1CC(c2ccccc2O)=NO1 (stereo unspecified)	-2%	9%	11µM*	-24%	-1%[9.22 µM]	-1%
CCC(O)(CC)C(=O)N/N=C/c1cc(Br)cc(Br)c1O	?	13%[10 µM]	.	.	-19%[9.22 µM]	.

Screening data (PubChem)
